14-3-3 Bad inh – inhibitors of 14-3-3 zeta/Bad binding, primary screen, biochemical, TR-FRET, bovine 14-3-3 zeta; 14-3-3 protein zeta/delta (Bos taurus), P63103; TR-FRET 14-3-3zeta/Dy647-pBad peptide displacement, 1 h; inhibition, % at 21.7 µM; 220,000 compounds, 0.71% hits; AID 781, 2007;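 active = inhibition above about 70%, limit read from the data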;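 note: 0% = full 14-3-3 plus peptide FRET controls and 100% = background without 14-3-3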
Mcl1-Noxa inh – Mcl-1/Noxa binding inhibitors, primary screen, biochemical, TR-FRET, 1536-well; Induced myeloid leukemia cell differentiation protein Mcl-1 (Homo sapiens), Q07820; TR-FRET Mcl-1/Noxa peptide binding, 2 h; inhibition, % at 21.7 µM; 220,000 compounds, 1.5% hits;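 active = compounds that cut the protein-peptide binding signal by more than 50% relative to plate controls in a single-dose test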;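 note: His-tagged Mcl-1 with rhodamine Noxa BH3 peptide and terbium anti-His antibody; 0% = Mcl-1 plus Noxa peptide wells and 100% = peptide-only wells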
Target sequence (Q07820 whole entry, looked up): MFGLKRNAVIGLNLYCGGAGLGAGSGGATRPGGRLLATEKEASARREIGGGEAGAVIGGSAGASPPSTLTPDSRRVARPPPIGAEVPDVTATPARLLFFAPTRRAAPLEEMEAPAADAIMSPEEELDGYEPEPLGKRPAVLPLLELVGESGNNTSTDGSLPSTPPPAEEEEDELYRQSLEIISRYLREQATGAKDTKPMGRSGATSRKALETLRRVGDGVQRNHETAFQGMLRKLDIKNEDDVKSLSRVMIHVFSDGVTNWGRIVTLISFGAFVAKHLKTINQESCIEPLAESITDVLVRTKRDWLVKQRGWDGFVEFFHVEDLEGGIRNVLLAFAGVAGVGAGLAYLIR
Bim-Mcl-1 – inhibitors of Bim peptide binding to Mcl-1, primary screen, biochemical, bead-based flow cytometry, multiplex; Induced myeloid leukemia cell differentiation protein Mcl-1 (Homo sapiens), Q07820; Bim peptide-Mcl-1 binding; inhibition, % at 10 µM; 190,000 compounds, 0.1% hits; in the data active = inhibition above about 40%;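 note: 0% = no compound tracer wells and 100% = peptide blocker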
Mcl1-Bid inh – Mcl-1/Bid binding inhibitors, primary screen, biochemical, TR-FRET, 1536-well. Induced myeloid leukemia cell differentiation protein Mcl-1 (Homo sapiens), Q07820. TR-FRET Mcl-1/Bid-Dy647 peptide binding. inhibition, % at 21.7 µM. 220,000 compounds, 0.97% hits. AID 1021, 2008;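 active = compounds that cut the binding signal by more than half at the single screening dose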;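 note: His-tagged Mcl-1 with europium anti-His antibody binding Bid BH3 peptide; 0% = Mcl-1 plus peptide wells and 100% = peptide-only wells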
NCF1 inh – p47phox/p22phox peptide binding inhibitors, primary screen, biochemical, uHTS, NADPH oxidase regulatory subunit. Neutrophil cytosol factor 1 (Homo sapiens), P14598. fluorescence polarization, 2 h. inhibition, % at 24.7 µM. 220,000 compounds, 0.53% hits. AID 1274, 2008;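 note: 0% = p47phox with labelled peptide and 100% = labelled peptide alone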
eIF4E 4G PPI – eIF4E–eIF4G protein interaction inhibitors, primary screen, biochemical, uHTS, TR-FRET, eIF4GI fragment. Eukaryotic translation initiation factor 4E (Mus musculus) + Eukaryotic translation …. TR-FRET eIF4E-eIF4GI(517-606) binding, 2 h. 220,000 compounds, 0.37% hits. inhibition, % at 21.7 µM;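 note: 0% = full FRET control wells and 100% = background wells lacking eIF4GI fragment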
An asterisk follows results filed as active; . = not tested or not shown; [ ] = dose if it differs, or a comment. Hits are enriched below; roughly 3.3% of the tested compounds scored in any of these assays.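 Rule for the calls, unless noted: active = inhibition above about 30% (limit read from the data); inactive = the rest.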

SMILES	14-3-3 Bad inh	Mcl1-Noxa inh	Bim-Mcl-1	Mcl1-Bid inh	NCF1 inh	eIF4E 4G PPI
COc1ccc(N=c2oc3c(OC)cccc3cc2C(=O)NCc2ccco2)c(OC)c1	16.9	27.4	1.0	65.2*	5.1	-27.7
CCn1c(SCC(=O)NCc2ccco2)nc2ccccc2c1=O	-0.1	17.0	1.0	-47.5	-8.6	-4.2
CCOc1ccc(NC(=O)NC(=O)N(C(C)C)S(C)(=O)=O)cc1	-4.6	7.9	-1.0	-25.1	-1.6	0.0
CC(NC(=S)Nc1ccc(Cl)cc1)C(c1ccccc1)N1CCOCC1 (centres undefined)	70.9*	17.4	-2.0	-13.1	-2.4	3.1
CC(C)NC(=O)c1ccccc1-c1nc(-c2ccccc2Cl)no1	0.7	-9.9	0.0	-0.6	-21.9	0.8
CCCC1=C(C(=O)OCC)C(c2cccnc2)n2nc(C)nc2N1 (centres undefined)	-0.5	0.0	.	-3.6	3.4	-0.8
O=C(CN1C(=O)NC(c2ccccc2)(c2ccccc2)C1=O)Nc1ccc2[nH]c(=O)[nH]c2c1	0.9	64.5*	.	-33.2	-14.9	2.5
O=C(c1ccc(C#CC2(O)CCCCC2)cc1)N1CCN(C(c2ccccc2)c2ccccc2)CC1	10.2	-2.1	0.0	1.5	-10.0	-0.4
COc1ccc(NC2=NCCC(=O)N2Cc2cccs2)cc1	12.6	19.5	1.0	-0.5	5.0	-2.2
COc1cc(/C=N/NC(=O)C(Cc2c[nH]c3ccccc23)NC(=O)OCC(C)C)cc([N+](=O)[O-])c1O (centres undefined)	2.0	51.9*	-2.0	-40.6	-1.4	1.0
CCOc1cc(CNCCCN2CCOCC2)cc(Br)c1OCC(=O)Nc1cccc(C(F)(F)F)c1	79.3*	18.1	-1.0	21.0	-16.6	1.3
NNC(=O)c1csc(-c2ccc(C(F)(F)F)cc2Cl)n1	-3.7	2.2	.	-6.9	23.3	-4.6
C#CCOCCOCCOCCNc1nc(N2CCN(C(=O)[C@H](CCCCN)n3cc([C@@H](N)CO)nn3)CC2)nc(N2CCN(C(=O)[C@H](Cc3cc4ccccc4[nH]3)n3cc([C@@H](N)CO)nn3)CC2)n1	-0.2	15.2	.	-36.4	38.9*	-7.8
CC(C)(CC(=O)O)CC(=O)Nc1ccc(Cl)c(Cl)c1	-0.8	13.3	.	15.3	1.9	-1.2
O=C(NC1CCCC1)c1ccc2nc(-c3ccco3)c(-c3ccco3)nc2c1	-5.8	100.6*	4.0	28.7	12.3	15.3
O=C1c2cccnc2C(Nc2ccccc2)N1Cc1ccco1 (centres undefined)	32.9	60.2*	-3.0	60.0*	4.6	-1.5
COCCNC(=O)c1cc(Sc2nnc(C)s2)nc2ccccc12	-1.5	-0.1	.	-7.2	-2.1	-3.9
O=C(O)c1cc(O)c2c(c1)C(=O)c1cccc(O)c1C2=O	74.2*	61.2*	36.0	-24.6	-2.1	8.9
CCn1nc(C)cc1C(=O)Sc1cccc(Br)c1	-4.6	2.6	.	-8.0	0.4	-2.2
O=C(O)C1CSC(c2ccccc2Cl)N1C(=O)c1ccc(Cl)cc1 (centres undefined)	-3.1	0.2	-1.0	11.8	86.6*	7.5
CNc1nc(Sc2ccc(C)cc2)cc(C(F)(F)F)n1	5.6	16.0	1.0	1.4	-8.5	0.4
COCCCNC(=O)/C=C/c1ccc(Cl)cc1Cl	-11.9	-8.8	-3.0	-9.8	-22.2	-2.8
CC(C(Sc1ccccc1N)c1ccccc1)[N+](=O)[O-] (centres undefined)	-1.8	-8.2	.	-9.4	-18.9	-5.1
O=C(CN1C(=O)C2CCCCC2C1=O)OCn1nnc2ccccc2c1=O (centres undefined)	-4.5	3.4	2.0	-20.3	-23.6	-1.8
COc1ccc(/C=N/NC(=O)c2ccccc2O)cc1Cn1cc([N+](=O)[O-])cn1	-5.1	25.8	.	-70.5	-20.0	2.3
COc1ccc(C2c3[nH]c4ccccc4c3CCN2Cc2cccn2-c2ncccn2)cc1C (centres undefined)	3.1	6.2	1.0	-29.0	-52.5	-4.3
O=C(N=Nc1c(O)[nH]c2ccc(Cl)cc12)c1cc(-c2cccs2)nc2ccccc12	88.3*[fluorescence artefact?]	59.7*	-1.0	85.1*	69.7*	10.7
CCn1c(=O)c2c3c(sc2n2c(=S)[nH]nc12)CCC3	11.8	4.2	3.0	8.9	4.0	51.9*

Assay outcomes deposited in PubChem by several laboratories.
